Reference: PubChem BioAssay (NCI)
Compounds without any hit were thinned out: in the full panel of roughly 83,000, 20% have a hit.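 The endpoint reported here, percent growth, reads 100 for growth as untreated, 0 for no net growth and -100 for all cells dead.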 Calls of active or inactive are those of the source. Rule for the calls: active = growth percent below 10; inactive = the rest.

Columns and labels:
Experiment in all cases: NCI-60 one-dose screen, 48 h (100 = growth as untreated, 0 = no growth, -100 = all killed)
Conditions in all cases: 10 µM unless noted
[1] = test system: SK-MEL-2 melanoma
[2] = test system: EKVX NSCLC
[3] = test system: SN12C renal
[4] = test system: UO-31 renal
[5] = test system: TK-10 renal
[6] = test system: ACHN renal
[7] = test system: CAKI-1 renal
[8] = test system: A498 renal
[9] = test system: CCRF-CEM leukemia
[10] = test system: MOLT-4 leukemia

Measured: growth

CCOC(=O)C#Cc1c(C(=O)OCC)nnn1Cc1ccc(C(F)(F)F)cc1
active: [4] 1.49% | [5] 8.7% | [6] -25.4% | [7] 0.164% | [9] 8.84%
inactive: [1] 97.1% | [2] 93.6% | [3] 57.7% | [8] 104% | [10] 25.1%

COc1cc(Cl)c(C)cc1NC(=O)c1cc2ccccc2cc1O
inactive: [10] 17.5%
active: [1] -33.1% | [2] 0.938% | [3] 8.39% | [4] 0.513% | [5] 6.75% | [6] 4.34% | [7] -12.7% | [8] -9.59% | [9] 7.39%

CCN1C(=O)N(CC)C2C1NN=c1s/c(=C3\C(=O)N(CCC(C)C)c4ccccc43)c(=O)n12 (stereo not given)
inactive: [1] 60.8% | [2] 48.2% | [3] 25.2% | [4] 29.5% | [5] 79.8% | [6] 30.7% | [7] 29.9% | [9] 13.7% | [10] 20.7%
active: [8] -1.36%

N#C/C(=C\C=C\c1ccc(-c2cc(Cl)ccc2Cl)o1)c1nc2ccccc2s1
inactive: [1] 104% | [2] 80.2% | [3] 92% | [4] 68.2% | [5] 118% | [6] 90.5% | [7] 75.1% | [8] 126% | [9] 91.8% | [10] 99.1%

N=c1c(S(=O)(=O)c2ccccc2)cc2c(=O)n3ccccc3nc2n1CC1CCCO1 (stereo not given)
inactive: [1] 112% | [2] 107% | [3] 96.8% | [4] 56.4% | [5] 114% | [6] 103% | [7] 85.2% | [8] 84.1% | [9] 109% | [10] 102%

CS(=O)(=O)c1ccc(NC(=O)c2ccccc2)nc1
inactive: [1] 109% | [2] 109% | [3] 99.1% | [4] 99.9% | [5] 93.5% | [6] 111% | [7] 106% | [8] 92.3% | [9] 74.7% | [10] 71.3%

COc1cc(/C=C/C(=O)c2ccc(-n3cc(CN4CCN(c5cc6c(cc5F)c(=O)c(C(=O)O)cn6C5CC5)CC4)nn3)cc2)ccc1O
inactive: [1] 93% | [2] 85% | [3] 37.6% | [4] 52.6% | [5] 84.9% | [6] 77.7% | [7] 52.5% | [8] 70.8% | [9] 29.9% | [10] 68.2%

O=C(N/N=C\c1cccc([N+](=O)[O-])c1)N/N=C/c1cccc([N+](=O)[O-])c1
inactive: [1] 108% | [2] 98% | [3] 96.8% | [4] 86.8% | [5] 117% | [6] 98.6% | [7] 95.8% | [8] 82.3% | [9] 98.7% | [10] 106%

O=C1C(Nc2ccccn2)=C(I)C(=O)c2ncccc21
active: [1] -53.7% | [2] -7.46% | [3] -70.8% | [4] -97.7% | [5] -21.4% | [6] -36.1% | [7] 5.77% | [9] 3.29% | [10] -25.4%
inactive: [8] 68.2%

CN(C)c1ccc(-c2ccc3c(c2)c(-c2ccccc2)nc(=O)n3C)cn1
inactive: [1] 26.8% | [2] 69.6% | [3] 42.6% | [4] 42.3% | [5] 56.4% | [6] 49.9% | [7] 34.7% | [8] 25.8% | [9] 13% | [10] 29.9%

Nn1c(=O)c(=O)[nH]c2c(cnn2-c2ccccc2)c1=O
inactive: [1] 122% | [2] 98.9% | [3] 105% | [4] 82.2% | [5] 109% | [6] 105% | [7] 94.3% | [8] 113% | [9] 108% | [10] 101%

COc1ccc2c(c1)c(-c1nc(-c3c[nH]c4ncccc34)cs1)cn2CCCN1CCOCC1
inactive: [1] 11.4% | [2] 57.8% | [3] 52.7% | [4] 11.9% | [5] 51.5% | [6] 14.5% | [7] 28.8% | [8] 27.8% | [9] 13.1%
active: [10] -1.04%

C=C1CC[C@@H]2C(C)(C)[C@@H](O)CC[C@@]2(C)[C@@H]1COc1ccc2ccc(=O)oc2c1
inactive: [1] 88.3% | [2] 60.3% | [3] 74.9% | [4] 52.6% | [5] 95% | [6] 80.1% | [7] 73.5% | [8] 68.9% | [9] 60.8% | [10] 47.4%

O=C1/C(=C\c2cccc3nccnc23)SC(=S)N1CCc1ccc(O)cc1
inactive: [1] 108% | [2] 100% | [3] 84.9% | [4] 62.1% | [5] 121% | [6] 97.3% | [7] 79.1% | [8] 105% | [9] 67.2% | [10] 93.1%

Cc1c(CN)cc(-c2ccc(Cl)cc2)n1-c1ccccc1
active: [8] -7.73%
inactive: [1] 90.2% | [2] 82.6% | [3] 87.6% | [4] 59.2% | [5] 66.3% | [6] 74.7% | [7] 40.7% | [9] 81.7% | [10] 82.3%

NC(=O)c1cccc([C@@H]2O[C@H](CO)[C@@H](O)[C@H]2O)c1
active: [10] -1.79%
inactive: [1] 103% | [2] 99% | [3] 94.1% | [4] 52.1% | [5] 55.5% | [6] 93.1% | [7] 80.9% | [8] 86.6% | [9] 11%

Cc1[nH]c(C2CC(c3ccc(C(F)(F)F)c(F)c3)=NN2c2ccccc2)c(C)c1C(=O)NCC(F)(F)F (stereo not given)
inactive: [1] 104% | [2] 69.3% | [3] 90.7% | [4] 58.8% | [5] 151% | [6] 95.8% | [7] 59% | [8] 48.2% | [9] 79.4% | [10] 58.3%

CN1CCN(Cc2ccc(NC(=O)c3cncc(C#Cc4cnc5ccc(Cl)nn45)c3)cc2C(F)(F)F)CC1
active: [1] -46.1% | [2] -22% | [3] 0.38% | [4] -11.5% | [5] 5.85% | [6] 1.09% | [7] -13.6% | [8] -8.2% | [9] 2.17% | [10] 3.14%

COc1ccc(C(=O)c2cc3c(N)c(C(=O)Nc4ccccc4)sc3nc2C)cc1
inactive: [1] 54.8% | [2] 50.4% | [3] 32.1% | [4] 52.3% | [5] 65.2% | [6] 42.7% | [7] 40% | [9] 10.4% | [10] 18.3%
active: [8] -1.62%

O=C(Nc1ccccc1N1CCCC1=O)c1oc2ccc(F)cc2c1-c1cnn(-c2ccccc2)c1
inactive: [1] 72.8% [50 µM] | [2] 58.3% [50 µM] | [3] 48.5% [50 µM] | [5] 95.4% [50 µM] | [6] 46% [50 µM] | [7] 35.7% [50 µM] | [8] 29.2% [50 µM] | [9] 56.6% [50 µM] | [10] 37% [50 µM]
active: [4] 9.1% [50 µM]

Cc1ccc(C)c(/C=C2\CN(C(=O)OC(C)(C)C)C/C(=C\c3cc(C)ccc3C)C2=O)c1
active: [9] 4.98% | [10] 7.4%
inactive: [1] 82% | [2] 82.8% | [3] 31.4% | [4] 61.1% | [5] 89.1% | [6] 15.5% | [7] 45.2% | [8] 73%

CN1CCN(C(=O)C(C)(C)c2ccc(C(=O)Nc3cn4cc(-c5ccncc5)ccc4n3)cc2)CC1
active: [1] -26.7% | [4] -23.7% | [5] 0.354% | [6] 2.6% | [7] -5.37% | [8] -63.2%
inactive: [2] 17.9% | [3] 15.6% | [9] 16% | [10] 11.3%

COc1ccc(/C=C(/c2ccccc2)[N+](=O)[O-])c(OC)c1
inactive: [2] 36.2% | [8] 51.5%
active: [1] -6.4% | [3] -20.5% | [4] -97.6% | [5] -26% | [6] -72.4% | [7] -25.5% | [9] 7.93% | [10] 6.93%

CC/C=C\CCC/C=C1/C(=O)C=C[C@@H]1C/C=C\CCCC(=O)OC
inactive: [1] 87.3% | [2] 99.3% | [3] 11.6% | [4] 69.8% | [5] 100% | [6] 42.9% | [7] 54.1% | [8] 95.9%
active: [9] 3.2% | [10] 3.52%

COc1ccc2cc(-c3ccnc4c(N=Nc5ccc(Cl)cc5)c(N)nn34)ccc2c1
inactive: [1] 118% | [2] 114% | [3] 100% | [4] 77.7% | [5] 102% | [6] 100% | [7] 92.2% | [8] 97.2% | [9] 91.6% | [10] 100%

Cn1c(=O)c2[nH]c(SCC(=O)Nc3ccc(C(=O)/C=C/c4ccccc4Cl)cc3)nc2n(C)c1=O
inactive: [1] 126% | [2] 87.9% | [3] 97.7% | [4] 92.7% | [5] 104% | [6] 99% | [7] 98.1% | [8] 85.6% | [9] 79.5% | [10] 87.4%
